Experimental data published in PubChem BioAssay (NCI).
About 83,000 compounds went through this panel and 20% of them were active in at least one assay; those are over-represented in the sample as a whole.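 Single-concentration screen, 48 h exposure, 96-well plates. Endpoint: percent growth. Below 10 = active.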 Active and inactive are the calls of the source.

How the values were obtained:
Assay in all cases: NCI-60 one-dose screen, 48 h (100 = growth as untreated, 0 = no growth, -100 = all killed)
Settings in all cases: 10 µM unless noted
DU-145 prostate = tested on: DU-145 prostate
K-562 leukemia = tested on: K-562 leukemia
MALME-3M melanoma = tested on: MALME-3M melanoma
MDA-MB-231 breast = tested on: MDA-MB-231 breast
RXF 393 renal = tested on: RXF 393 renal
SF-268 CNS = tested on: SF-268 CNS
SF-295 CNS = tested on: SF-295 CNS
SF-539 CNS = tested on: SF-539 CNS
UACC-257 melanoma = tested on: UACC-257 melanoma
M14 melanoma = tested on: M14 melanoma

Measured: growth

O=C1C=Cc2ccccc2/C1=C/c1[nH]c(=O)[nH]c1O
inactive: DU-145 prostate 54.5% | K-562 leukemia 26% | MALME-3M melanoma 23.5% | MDA-MB-231 breast 62.6% | RXF 393 renal 34.2% | SF-268 CNS 55.2% | SF-295 CNS 28.9% | SF-539 CNS 17.6% | M14 melanoma 22.3%
active: UACC-257 melanoma 2.03%

COc1ccc(C)cc1NC(=O)SC(C)C
inactive: DU-145 prostate 103% [100 µM] | K-562 leukemia 92.5% [100 µM] | MALME-3M melanoma 98.8% [100 µM] | MDA-MB-231 breast 92.1% [100 µM] | RXF 393 renal 102% [100 µM] | SF-268 CNS 97.3% [100 µM] | SF-295 CNS 105% [100 µM] | SF-539 CNS 97.6% [100 µM] | UACC-257 melanoma 98.8% [100 µM] | M14 melanoma 110% [100 µM]

CCN(CC)c1ccc2nc3ccc(N=Nc4ccc(N(C)C)cc4)cc3[n+](-c3ccccc3)c2c1
active: DU-145 prostate -98% | K-562 leukemia -4.96% | MALME-3M melanoma -54.1% | MDA-MB-231 breast -46.4% | RXF 393 renal -87.8% | SF-268 CNS 9.77% | SF-295 CNS -82.2% | SF-539 CNS -69.2% | UACC-257 melanoma -52.5% | M14 melanoma -75%

CN(C)c1ccc2c(N(C)C)cc(N(C)C)nc2c1
inactive: DU-145 prostate 93% | K-562 leukemia 64.4% | MALME-3M melanoma 98.4% | MDA-MB-231 breast 64.2% | RXF 393 renal 97.7% | SF-268 CNS 91.6% | SF-295 CNS 65.9% | SF-539 CNS 84.9% | UACC-257 melanoma 122% | M14 melanoma 81.7%

COc1cc(OC)c2cc(C(=O)c3ccc(C#N)cc3)c(=O)oc2c1
inactive: DU-145 prostate 102% | K-562 leukemia 85.1% | MALME-3M melanoma 95.7% | MDA-MB-231 breast 79.3% | RXF 393 renal 109% | SF-268 CNS 88.1% | SF-295 CNS 97.2% | SF-539 CNS 82.5% | UACC-257 melanoma 102% | M14 melanoma 105%

Cc1ccc(C)c(CCO)c1
inactive: DU-145 prostate 93% | K-562 leukemia 116% | MALME-3M melanoma 106% | MDA-MB-231 breast 92.6% | RXF 393 renal 103% | SF-268 CNS 96.1% | SF-295 CNS 102% | SF-539 CNS 97.2% | UACC-257 melanoma 94.8% | M14 melanoma 108%

O=Cc1ccc(Cl)c(Cl)c1
inactive: DU-145 prostate 94.8% | K-562 leukemia 104% | MALME-3M melanoma 98.7% | MDA-MB-231 breast 116% | RXF 393 renal 94.3% | SF-268 CNS 101% | SF-295 CNS 119% | SF-539 CNS 117% | UACC-257 melanoma 96.4% | M14 melanoma 102%

CC(C)C1CCC(C)C(O)C1 (stereo not given)
inactive: DU-145 prostate 106% | K-562 leukemia 103% | MALME-3M melanoma 109% | MDA-MB-231 breast 93.9% | RXF 393 renal 108% | SF-268 CNS 100% | SF-295 CNS 100% | SF-539 CNS 100% | UACC-257 melanoma 85.6% | M14 melanoma 101%

CC(C)Sc1ncnc2nc[nH]c12
inactive: DU-145 prostate 121% | K-562 leukemia 113% | MALME-3M melanoma 109% | MDA-MB-231 breast 105% | RXF 393 renal 93% | SF-268 CNS 121% | SF-295 CNS 107% | SF-539 CNS 100% | UACC-257 melanoma 91.7% | M14 melanoma 105%

N#Cc1ccc(OC(=O)Nc2cc(Cl)cc(Cl)c2)cc1
inactive: DU-145 prostate 18.9% [100 µM] | RXF 393 renal 10.3% [100 µM] | SF-268 CNS 12.5% [100 µM]
active: K-562 leukemia 6.66% [100 µM] | MALME-3M melanoma -32.5% [100 µM] | MDA-MB-231 breast -52.8% [100 µM] | SF-295 CNS -23.1% [100 µM] | SF-539 CNS -4.48% [100 µM] | UACC-257 melanoma -20.1% [100 µM] | M14 melanoma -25.3% [100 µM]

CCCCCC#CC(=O)O
inactive: DU-145 prostate 132% | K-562 leukemia 103% | MALME-3M melanoma 99.9% | MDA-MB-231 breast 110% | RXF 393 renal 125% | SF-268 CNS 110% | SF-295 CNS 103% | SF-539 CNS 103% | UACC-257 melanoma 104% | M14 melanoma 120%

O=[n+]1ccn([O-])c2ccccc21
inactive: DU-145 prostate 105% | K-562 leukemia 109% | MALME-3M melanoma 98.3% | MDA-MB-231 breast 94.6% | RXF 393 renal 89.5% | SF-268 CNS 95.8% | SF-295 CNS 107% | SF-539 CNS 99.1% | UACC-257 melanoma 133% | M14 melanoma 96.7%

O=C(Nc1ccccc1)c1ccco1
inactive: DU-145 prostate 112% | K-562 leukemia 93.7% | MALME-3M melanoma 92.9% | MDA-MB-231 breast 112% | RXF 393 renal 123% | SF-268 CNS 117% | SF-295 CNS 103% | SF-539 CNS 102% | UACC-257 melanoma 107% | M14 melanoma 97%

CC(=O)Oc1c(Cl)cccc1-c1ccccc1
inactive: DU-145 prostate 104% | K-562 leukemia 101% | MALME-3M melanoma 111% | MDA-MB-231 breast 98.4% | RXF 393 renal 110% | SF-268 CNS 95.1% | SF-295 CNS 103% | SF-539 CNS 104% | UACC-257 melanoma 87.6% | M14 melanoma 108%

Cc1ccc(S(=O)(=O)NC(=O)NCCSSCCNC(=O)NS(=O)(=O)c2ccc(C)cc2)cc1
inactive: DU-145 prostate 110% | K-562 leukemia 103% | MALME-3M melanoma 97.3% | MDA-MB-231 breast 116% | RXF 393 renal 102% | SF-268 CNS 102% | SF-295 CNS 95.3% | SF-539 CNS 87.5% | UACC-257 melanoma 89.1% | M14 melanoma 111%

Cc1c(Cl)cccc1NC(=S)NC(=O)c1ccccc1
inactive: DU-145 prostate 111% | K-562 leukemia 79.7% | MALME-3M melanoma 89.4% | MDA-MB-231 breast 90.2% | RXF 393 renal 85.5% | SF-268 CNS 109% | SF-295 CNS 85.1% | SF-539 CNS 100% | UACC-257 melanoma 88.9% | M14 melanoma 115%

CC(=O)OC/C(C)=C\CC(C)COC(C)=O (stereo not given)
inactive: DU-145 prostate 114% | K-562 leukemia 103% | MALME-3M melanoma 102% | MDA-MB-231 breast 99.7% | RXF 393 renal 97.1% | SF-268 CNS 109% | SF-295 CNS 94.6% | SF-539 CNS 116% | UACC-257 melanoma 102% | M14 melanoma 96.4%

Cc1ccc(Cc2ccc(C)cc2)cc1
inactive: DU-145 prostate 107% | K-562 leukemia 101% | MALME-3M melanoma 86.9% | MDA-MB-231 breast 123% | RXF 393 renal 99% | SF-268 CNS 106% | SF-295 CNS 101% | SF-539 CNS 106% | UACC-257 melanoma 93.3% | M14 melanoma 99.6%

CC(C)N(C(=O)c1ccccc1)C(C)C
inactive: DU-145 prostate 117% | K-562 leukemia 103% | MALME-3M melanoma 114% | MDA-MB-231 breast 119% | RXF 393 renal 106% | SF-268 CNS 105% | SF-295 CNS 105% | SF-539 CNS 98.3% | UACC-257 melanoma 104% | M14 melanoma 97%

C1CCc2onc(-c3noc4c3CCCCC4)c2CC1
inactive: DU-145 prostate 118% | K-562 leukemia 103% | MALME-3M melanoma 106% | MDA-MB-231 breast 114% | RXF 393 renal 139% | SF-268 CNS 92.9% | SF-295 CNS 99.5% | SF-539 CNS 104% | UACC-257 melanoma 107% | M14 melanoma 112%

NNc1ncccn1
inactive: DU-145 prostate 116% | K-562 leukemia 102% | MALME-3M melanoma 118% | MDA-MB-231 breast 100% | RXF 393 renal 120% | SF-268 CNS 103% | SF-295 CNS 108% | SF-539 CNS 105% | UACC-257 melanoma 104% | M14 melanoma 108%

CC(=O)c1cccs1
inactive: DU-145 prostate 109% | K-562 leukemia 108% | MALME-3M melanoma 115% | MDA-MB-231 breast 101% | RXF 393 renal 96.6% | SF-268 CNS 103% | SF-295 CNS 97.3% | SF-539 CNS 95.6% | UACC-257 melanoma 96.3% | M14 melanoma 102%

CCCC(OC(C)=O)c1ccc2c(c1)OCO2 (stereo not given)
inactive: DU-145 prostate 104% | K-562 leukemia 99% | MALME-3M melanoma 91.9% | MDA-MB-231 breast 113% | RXF 393 renal 104% | SF-268 CNS 102% | SF-295 CNS 105% | SF-539 CNS 105% | UACC-257 melanoma 94.9% | M14 melanoma 102%

O=C1Nc2ccccc2/C1=C\c1ccccc1O
inactive: DU-145 prostate 88.6% | K-562 leukemia 73.1% | MALME-3M melanoma 78% | MDA-MB-231 breast 83.6% | RXF 393 renal 106% | SF-268 CNS 89.7% | SF-295 CNS 96.6% | SF-539 CNS 88.7% | UACC-257 melanoma 94% | M14 melanoma 85.6%

O=C(CCl)Oc1ccc([N+](=O)[O-])cc1
inactive: DU-145 prostate 113% | K-562 leukemia 103% | MALME-3M melanoma 116% | MDA-MB-231 breast 119% | RXF 393 renal 99.5% | SF-268 CNS 109% | SF-295 CNS 97.3% | SF-539 CNS 109% | UACC-257 melanoma 112% | M14 melanoma 103%

C=CCC(OC(C)=O)c1ccc(C(C)C)cc1 (stereo not given)
inactive: DU-145 prostate 118% | K-562 leukemia 108% | MALME-3M melanoma 124% | MDA-MB-231 breast 122% | RXF 393 renal 113% | SF-268 CNS 110% | SF-295 CNS 126% | SF-539 CNS 104% | UACC-257 melanoma 105% | M14 melanoma 114%

NC(=O)OCCO
inactive: DU-145 prostate 104% | K-562 leukemia 82.9% | MALME-3M melanoma 84.7% | MDA-MB-231 breast 109% | RXF 393 renal 110% | SF-268 CNS 97.7% | SF-295 CNS 106% | SF-539 CNS 108% | UACC-257 melanoma 95.6% | M14 melanoma 94.6%

ClCC(Cl)[C@@H]1CC2C=CC1C2 (stereo not given in full)
inactive: DU-145 prostate 113% | K-562 leukemia 105% | MALME-3M melanoma 102% | MDA-MB-231 breast 96.8% | RXF 393 renal 105% | SF-268 CNS 108% | SF-295 CNS 91.3% | SF-539 CNS 110% | UACC-257 melanoma 105% | M14 melanoma 112%

NCCCN1CCCC1=O
inactive: DU-145 prostate 114% | K-562 leukemia 114% | MALME-3M melanoma 99.1% | MDA-MB-231 breast 108% | RXF 393 renal 122% | SF-268 CNS 113% | SF-295 CNS 111% | SF-539 CNS 109% | UACC-257 melanoma 97.3% | M14 melanoma 113%

CCOC(=O)C(=O)CC(=O)c1ccccc1
inactive: DU-145 prostate 102% | K-562 leukemia 118% | MALME-3M melanoma 100% | MDA-MB-231 breast 92.9% | RXF 393 renal 103% | SF-268 CNS 96.7% | SF-295 CNS 104% | SF-539 CNS 100% | UACC-257 melanoma 101% | M14 melanoma 97.1%
